Most compounds without a hit are left out; they make up all but 11% or so of the library.
JMJD2A Tudor: blocks the human JMJD2A Tudor domain. AlphaScreen JMJD2A-Tudor / H3K4me3 peptide binding. Potency, µM (highest dose often 114 µM), inactives show at the top dose activity change, negative = inhibition, usual class: inhibitors. actives 4.4% (n = 390,000). AID 504339. O75164; further: potency means the concentration at half of the fitted maximal effect; on the % scale 0 is the no-effect control and ±100 the full control effect; nearly all actives have a fitted effect of over 50% in size
G9a block: inhibitors of human histone lysine methyltransferase G9a; Q96KQ7; G9a H3K9 monomethylation, AlphaScreen, 2 h; Potency, µM (titrated, usually from 102 µM), inactives show at the top dose activity, negative = inhibition, actives largely listed as inhibitors; actives 8.8% (n = 350,000); AID 504332; further: potency means the concentration at half of the fitted maximal effect; on the % scale 0 is the no-effect control and ±100 the full control effect; nearly all actives have a fitted effect of over 75% in size
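AlphaScreen detection with an anti-monomethyl H3K9 antibody quantified product after a 2 h room-temperature reaction containing 500 nM biotinylated H3K9 peptide, 20 µM SAM and 20 nM enzyme, which had been preincubated 15 min with compound.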
HP1b chromo inh: HP1-beta chromodomain-methylated histone interaction inhibition. AlphaScreen HP1-beta / biotin-H3K9me3 peptide binding. Potency, µM (titrated, usually from 114 µM), for the others: at the top dose activity change, negative = inhibition, most hits filed as inhibitors. actives 0.56% (n = 390,000). AID 540317; further: potency means the concentration at half of the fitted maximal effect; nearly all actives have a fitted effect of over 70% in size
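Compound inhibition of the preformed complex between 50 nM HP1-beta and 50 nM biotinylated H3K9me3 peptide was read by AlphaScreen. Buffer was PBS pH 7.4 with 0.01% Tween-20. Incubations ran 30 min at room temperature, with 10 ug/mL donor/acceptor beads.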
PI5P4K alpha inh: PI5P4K alpha (human) kinase inhibition. actives 1.2% (n = 330,000). max response, %. P48426. PI5P4Kalpha enzyme, ADP-Glo luminescence, 60 min; hits give low values; active means max response of -50% or lower; inconclusive means between -30% and -50%; inactive means -30% or higher; further: value at the top dose of about 77 µM; on the % scale 0 is the no-effect control and ±100 the full control effect
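Luminescence from ADP-Glo served as readout of PI5P4Kalpha activity in a qHTS format. Reaction: enzyme, substrate, compound, ATP at 5 microM final, 60 min at RT.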
L3MBTL1 block: blocks human L3MBTL1. Q9Y468. AlphaScreen L3MBTL1–H3K9me1 peptide binding. Potency, µM (doses to about 57.1 µM), without a hit: top-dose activity, negative = inhibition, hits mostly inhibitors. actives 0.66% (n = 230,000). AID 485360; further: potency means the concentration at half of the fitted maximal effect; on the % scale 0 is the no-effect control and ±100 the full control effect; nearly all actives have a fitted effect of over 60% in size
Target sequence (Q9Y468 whole entry, looked up): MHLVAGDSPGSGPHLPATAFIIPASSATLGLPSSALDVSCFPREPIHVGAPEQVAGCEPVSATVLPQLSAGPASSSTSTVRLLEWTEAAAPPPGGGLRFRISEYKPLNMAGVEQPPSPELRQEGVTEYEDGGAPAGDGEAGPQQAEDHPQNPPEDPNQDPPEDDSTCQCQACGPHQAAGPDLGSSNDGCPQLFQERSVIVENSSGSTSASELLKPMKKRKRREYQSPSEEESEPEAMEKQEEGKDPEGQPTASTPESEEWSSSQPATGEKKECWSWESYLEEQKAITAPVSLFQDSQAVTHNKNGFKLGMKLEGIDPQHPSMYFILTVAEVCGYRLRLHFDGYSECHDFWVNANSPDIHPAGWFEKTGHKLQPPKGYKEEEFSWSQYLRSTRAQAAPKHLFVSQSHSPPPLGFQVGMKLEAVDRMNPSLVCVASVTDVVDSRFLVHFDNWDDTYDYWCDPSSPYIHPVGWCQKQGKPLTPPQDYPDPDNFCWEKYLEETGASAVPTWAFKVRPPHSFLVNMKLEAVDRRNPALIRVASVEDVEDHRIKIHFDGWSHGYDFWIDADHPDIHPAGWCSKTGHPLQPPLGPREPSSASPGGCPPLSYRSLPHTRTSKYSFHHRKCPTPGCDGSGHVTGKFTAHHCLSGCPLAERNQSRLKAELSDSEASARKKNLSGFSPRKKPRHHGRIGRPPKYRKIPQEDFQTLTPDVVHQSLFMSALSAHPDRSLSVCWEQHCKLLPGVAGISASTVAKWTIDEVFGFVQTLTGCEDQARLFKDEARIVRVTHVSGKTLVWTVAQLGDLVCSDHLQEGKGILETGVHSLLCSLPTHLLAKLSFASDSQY
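First, the protein-peptide complex forms for 30 min at room temperature (L3MBTL1 50 nM, biotinylated H3K9me1 peptide 75 nM). Next, compounds are pin-transferred and incubated 30 min. Finally, AlphaScreen beads are added and read after 30 min.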
BAZ2B block: inhibitors of human BAZ2B bromodomain. AlphaScreen BAZ2B-H3K14Ac peptide displacement. AID 504333. actives 4.4% (n = 360,000). Potency, µM (doses to about 114 µM), for inactives: top-dose activity change, negative = inhibition, most hits filed as inhibitors. Q9UIF8; further: potency means the concentration at half of the fitted maximal effect; on the % scale 0 is the no-effect control and ±100 the full control effect; nearly all actives have a fitted effect of over 60% in size
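Inhibition is scored as reduced AlphaScreen emission. The BAZ2B/b-H3(5-23)K14Ac complex (50 nM each) in PBS pH 7.4, 0.01% Tween-20 meets compound (up to 110 uM) for 30 min at RT before bead addition.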
* hit, by the source's call; [ ] = another dose, or the depositor's remark. Unless noted, the call rests on the fitted dose curve; in most records, active means well fitted inhibition curve with a large enough effect; inconclusive means small, poorly fitted or top-dose-only effect; inactive means no such curve, though single readings can be large or run the other way.

Screening Cc1cc(Nc2ccc(N3CCC(C)CC3)cc2)n2ncnc2n1 returned JMJD2A Tudor inconclusive, G9a block -50%[12.7 µM], HP1b chromo inh 1%, L3MBTL1 block 1%[11.4 µM] and BAZ2B block 56µM*.
`C=Cc1c(C)c2cc3[nH]c(cc4nc(cc5nc(cc1[nH]2)C(C)=C5CCC(=O)O)C(CCC(=O)O)=C4C)c(C)c3C=C` gave JMJD2A Tudor 20µM*, G9a block 5%[59 µM], HP1b chromo inh 193%, PI5P4K alpha inh -51*, L3MBTL1 block 42% and BAZ2B block 40µM*.
For COc1cc(/C=N/n2cc(-c3ccccc3)[nH]c2=S)cc(OC)c1O the results were JMJD2A Tudor 1.3µM*, G9a block 0.5µM*, HP1b chromo inh -25%, PI5P4K alpha inh -3, L3MBTL1 block -18% and BAZ2B block -19%.
Screening CCC(C(=O)Nc1ccccc1C(=O)OC)n1c(C)c2cnn(-c3ccccc3)c(=O)c2c1C (stereo not drawn) returned JMJD2A Tudor inconclusive, G9a block -29%[59 µM], HP1b chromo inh 15% and BAZ2B block -33%.
COc1ccc2c(c1)c1c(c(=O)n(-c3ccc(C)cc3)c(=O)n1CC(=O)NCc1ccc(C)cc1)n2C was read as JMJD2A Tudor 6%, G9a block 5%[59 µM], HP1b chromo inh 38% and BAZ2B block -6%.
For CCOc1ccc(CN(C)c2nc(-c3cccnc3)nc3ccccc23)cc1OC the results were JMJD2A Tudor inconclusive, G9a block inconclusive, HP1b chromo inh 1%, PI5P4K alpha inh 4 and BAZ2B block 35µM*.
`Cc1ccc(NC(=O)Cn2cnc3c2c(=O)n(C)c(=O)n3C)cc1C` gave JMJD2A Tudor 3%, G9a block -33%[59 µM], HP1b chromo inh 35% and BAZ2B block 5%.
For Cc1cc(F)ccc1NC(=O)c1c(C)oc2c1C1=NCCN1C=N2 the results were JMJD2A Tudor -17%, G9a block 23%[59 µM], HP1b chromo inh 12% and BAZ2B block -1%.
Screening c1ccc(OCCCCN2CCOCC2)cc1 returned JMJD2A Tudor -2%, G9a block -5%, HP1b chromo inh 0% and BAZ2B block 7%.
For COc1cccc(C(=O)Oc2ccccc2/C=C\C(=O)c2cc3ccccc3o2)c1 the results were JMJD2A Tudor -31%, G9a block 11µM*, HP1b chromo inh 6%, PI5P4K alpha inh 3, L3MBTL1 block -12% and BAZ2B block inconclusive.
For Nc1ncc(S(=O)(=O)NCc2ccccc2F)cn1 the results were JMJD2A Tudor 1%, G9a block -4%[59 µM], HP1b chromo inh 22%[57 µM] and BAZ2B block 0%.
`Cc1ccc(S(=O)(=O)N2CCN(S(=O)(=O)N3CCCCC3)CC2)cc1` gave JMJD2A Tudor -10%, G9a block 12%[59 µM], HP1b chromo inh 25%, PI5P4K alpha inh -13, L3MBTL1 block 6% and BAZ2B block 10%.
`O=C(NCCc1ccc(Cl)cc1)c1ccc(Cn2c(=O)c3cccn3c3cccnc32)cc1` gave JMJD2A Tudor inconclusive, G9a block inconclusive, HP1b chromo inh 1% and BAZ2B block inconclusive.
Screening O=C(COC(=O)CCCc1nc2ccccc2s1)Nc1ncc(Cl)cc1Cl returned JMJD2A Tudor inconclusive, G9a block inconclusive, HP1b chromo inh 10%, PI5P4K alpha inh -29, L3MBTL1 block -15% and BAZ2B block inconclusive.
For O=C(NCCSCc1c(F)cccc1Cl)C1CCN(S(=O)(=O)Cc2ccccc2)CC1 the results were JMJD2A Tudor -12%, G9a block -30%[59 µM], HP1b chromo inh 19% and BAZ2B block -4%.
Screening Cc1ccc2oc(=O)c3cnn(CC(=O)N4CCN(c5cc(Cl)ccc5C)CC4)c3c2c1 returned JMJD2A Tudor -3%, G9a block -2%[59 µM], HP1b chromo inh 42% and BAZ2B block -6%.
For Cc1ccc(OC(=O)CN2C(=O)c3ccccc3C2=O)cc1C the results were JMJD2A Tudor -6%, G9a block 21%, HP1b chromo inh 16%, PI5P4K alpha inh 6 and BAZ2B block 16%.
Screening O=C(NCc1n[nH]c(=S)n1Cc1ccccc1)c1ccc(Cl)cc1Cl returned JMJD2A Tudor -30%, G9a block inconclusive, HP1b chromo inh 33%, PI5P4K alpha inh 3, L3MBTL1 block 5% and BAZ2B block -14%.
Screening CCOC(=O)c1c(NC(C)=O)c2c3c(sc2n1Cc1nc(-c2ccccc2Cl)oc1C)CCCC3 returned JMJD2A Tudor -15%, G9a block -30%[59 µM], HP1b chromo inh 17% and BAZ2B block -16%.
CCOC(=O)c1c(-c2ccc(C)cc2)csc1NC(=S)NC(=O)c1ccccc1 was read as JMJD2A Tudor inconclusive, G9a block -12%[59 µM], HP1b chromo inh 3%, PI5P4K alpha inh -4, L3MBTL1 block 3% and BAZ2B block -29%.
`O=C(O)/C(=C\c1ccc(Cl)c([N+](=O)[O-])c1)c1ccc(S(=O)(=O)N2CCCCC2)s1` gave JMJD2A Tudor inconclusive, G9a block 45µM*, HP1b chromo inh -2%, PI5P4K alpha inh -24, L3MBTL1 block -23% and BAZ2B block inconclusive.
For Cc1cc(C)c(OCC(=O)N(Cc2ccc(N(C)C)cc2)Cc2ccco2)c(C)c1 the results were JMJD2A Tudor 20µM*, G9a block 13µM*, HP1b chromo inh inconclusive and BAZ2B block 8.9µM*.
`COc1cc(C2/C(=C(/O)c3ccc(OCC(C)C)cc3)C(=O)C(=O)N2CCN(C)C)ccc1O` (stereo not drawn) gave JMJD2A Tudor -8%, G9a block 25µM*, HP1b chromo inh 17%, L3MBTL1 block -10% and BAZ2B block -9%.
`O=C(O)c1ccccc1C(=O)Nc1ccc(-n2ccc(C(F)(F)F)n2)cc1` gave JMJD2A Tudor -1%, G9a block 79µM*, HP1b chromo inh 30%, PI5P4K alpha inh 3, L3MBTL1 block 8% and BAZ2B block -5%.
Screening Cc1ccc2c(Sc3ccc(Cl)cc3)c(C(=O)N3CCCCC3)[nH]c2c1 returned JMJD2A Tudor -6%, G9a block -9%[59 µM], HP1b chromo inh 70% and BAZ2B block 5%.
O=C(c1ccco1)N1CCN(Cc2c(Cl)cccc2Cl)CC1 was read as JMJD2A Tudor -10%, G9a block 7%, HP1b chromo inh 37%, PI5P4K alpha inh 2, L3MBTL1 block -2% and BAZ2B block 2%.
`CC(=O)c1cccc(-n2nnnc2SCC(=O)N2CCCC2)c1` gave JMJD2A Tudor -19%, G9a block 56µM*, HP1b chromo inh 28%, PI5P4K alpha inh 5, L3MBTL1 block 2% and BAZ2B block -7%.

Compound activity: PubChem, National Center for Advancing Translational Sciences (NCATS)
